Measured values reported in the supplement of paper PMC6555819.

What was measured:
Assay in all cases: PBM binding z-score (relative to random genomic background probes); higher = stronger binding; sequences stand for … in GC…GCGATTGACAGCGTAGAATGAAGG
[1] = system: FXR:RXRa (NR concentration 270 nM, RXRa partner concentration 90 nM)
In short: (§1)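 Custom Agilent 4×180K protein-binding microarrays carried double-stranded probes, each with a 34-nt variable region. These regions held direct-repeat seeds, single-nucleotide variants, half-site ablations and random human genomic background sequences. Ligand-free nuclear receptor dimers were incubated on the arrays for 1 h, antibodies against each partner (one per run) detected binding, and scanned fluorescence was regression-normalized. Binding z-scores take the random background probes as reference.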

[2] = system: LXRa:RXRa (NR concentration 270 nM, RXRa partner concentration 90 nM)
In short: as §1

[3] = system: LXRa homodimer (NR concentration 270 nM)
In short: as §1

[4] = system: LXRb:RXRa (NR concentration 270 nM, RXRa partner concentration 90 nM)
In short: as §1

[5] = system: LXRb homodimer (NR concentration 270 nM)
In short: as §1

[6] = system: PPARa:RXRa (NR concentration 270 nM, RXRa partner concentration 90 nM)
In short: as §1

[7] = system: PPARg:RXRa (NR concentration 180 nM, RXRa partner concentration 90 nM)
In short: as §1

[8] = system: PPARg:RXRa 270nM:90nM, anti-RXR (NR concentration 270 nM, RXRa partner concentration 90 nM)
In short: as §1

[9] = system: PPARg:RXRa 30nM:10nM, anti-RXR (NR concentration 30 nM, RXRa partner concentration 10 nM)
In short: as §1

[10] = system: PPARg:RXRa 90nM:30nM, anti-RXR (NR concentration 90 nM, RXRa partner concentration 30 nM)
In short: as §1

GCTGCTAGGTCAGGTTCGTCAGCTAACGGGTACG
PBM binding z-score [1]: 1.58
PBM binding z-score [2]: 0.945
PBM binding z-score [3]: -0.287
PBM binding z-score [4]: 0.33
PBM binding z-score [5]: -0.46
PBM binding z-score [6]: 1.6
PBM binding z-score [7]: 0.685
PBM binding z-score [8]: 1.21
PBM binding z-score [9]: -0.222
PBM binding z-score [10]: 0.283

ATCGAATGGTCGACGAGGTGAGTATACACCGTTT
PBM binding z-score [1]: -0.323
PBM binding z-score [2]: -0.552
PBM binding z-score [3]: -0.816
PBM binding z-score [4]: -0.341
PBM binding z-score [5]: -0.342
PBM binding z-score [6]: -0.212
PBM binding z-score [7]: 0.744
PBM binding z-score [8]: -0.273
PBM binding z-score [9]: 0.119
PBM binding z-score [10]: -0.347

CTTACAGGGTCAGCTAGGCCAGAGTAGGGACGGC
PBM binding z-score [1]: 4.5
PBM binding z-score [2]: 2.83
PBM binding z-score [3]: -0.519
PBM binding z-score [4]: 2.04
PBM binding z-score [5]: -0.147
PBM binding z-score [6]: 4.25
PBM binding z-score [7]: 2.76
PBM binding z-score [8]: 3.24
PBM binding z-score [9]: 0.782
PBM binding z-score [10]: 2.02

ATCGAAAGGTCGAGGTGAGTATTGAGAAAGGGAA
PBM binding z-score [1]: 4.14
PBM binding z-score [2]: 3.39
PBM binding z-score [3]: -0.0656
PBM binding z-score [4]: 2.81
PBM binding z-score [5]: 0.293
PBM binding z-score [6]: 4.74
PBM binding z-score [7]: 3.29
PBM binding z-score [8]: 3.53
PBM binding z-score [9]: 1.37
PBM binding z-score [10]: 2.19

GCTTGTAGATCAAGGTTAAGAACGACTAAGCTAA
PBM binding z-score [1]: 0.0945
PBM binding z-score [2]: 0.622
PBM binding z-score [3]: -0.347
PBM binding z-score [4]: 0.349
PBM binding z-score [5]: -0.704
PBM binding z-score [6]: 1.59
PBM binding z-score [7]: 1.12
PBM binding z-score [8]: 2.18
PBM binding z-score [9]: 0.429
PBM binding z-score [10]: 1.44

AGTCAAAGTTCGCTAGGTAACGTAAGATTCAGCT
PBM binding z-score [1]: 0.102
PBM binding z-score [2]: 0.248
PBM binding z-score [3]: -0.0137
PBM binding z-score [4]: 0.158
PBM binding z-score [5]: -0.513
PBM binding z-score [6]: 0.793
PBM binding z-score [7]: 1.64
PBM binding z-score [8]: 2.36
PBM binding z-score [9]: 0.554
PBM binding z-score [10]: 1.85

AATACAGGGTCACTAGTCCAGAGTAGGTACGAAT
PBM binding z-score [1]: 5.5
PBM binding z-score [2]: 4.68
PBM binding z-score [3]: 0.946
PBM binding z-score [4]: 3.94
PBM binding z-score [5]: 1.32
PBM binding z-score [6]: 5.09
PBM binding z-score [7]: 5.61
PBM binding z-score [8]: 5.17
PBM binding z-score [9]: 1.77
PBM binding z-score [10]: 3.89

TCGAGTAGGTAACCAATGGGGCATTCAGCTTTCT
PBM binding z-score [1]: -0.177
PBM binding z-score [2]: 0.0243
PBM binding z-score [3]: -0.581
PBM binding z-score [4]: 0.362
PBM binding z-score [5]: -0.995
PBM binding z-score [6]: 0.488
PBM binding z-score [7]: -0.0874
PBM binding z-score [8]: 0.632
PBM binding z-score [9]: 1.08
PBM binding z-score [10]: 0.602

CCTTACGGGTCAAGGTTAGAGCACGGGTGGTACG
PBM binding z-score [1]: 5.52
PBM binding z-score [2]: 3.41
PBM binding z-score [3]: -0.175
PBM binding z-score [4]: 2.64
PBM binding z-score [5]: -0.214
PBM binding z-score [6]: 4.92
PBM binding z-score [7]: 4.33
PBM binding z-score [8]: 4.83
PBM binding z-score [9]: 1.86
PBM binding z-score [10]: 3.37

ATCGAGAGGTCGACGAGGTGAGTATACACCGTTT
PBM binding z-score [1]: 3
PBM binding z-score [2]: 2.28
PBM binding z-score [3]: -0.165
PBM binding z-score [4]: 1.65
PBM binding z-score [5]: -0.204
PBM binding z-score [6]: 3.36
PBM binding z-score [7]: 1.95
PBM binding z-score [8]: 2.03
PBM binding z-score [9]: 0.529
PBM binding z-score [10]: 1.52

CCTATTAGTTGACCATAAGGGCGACCGAAGCTCG
PBM binding z-score [1]: 0.484
PBM binding z-score [2]: 0.482
PBM binding z-score [3]: 0.301
PBM binding z-score [4]: 0.554
PBM binding z-score [5]: 0.545
PBM binding z-score [6]: 0.197
PBM binding z-score [7]: 0.29
PBM binding z-score [8]: 0.138
PBM binding z-score [9]: -0.288
PBM binding z-score [10]: 0.134

TCATATAGGTAAATGCTAGGTGAAAGTTCGATCT
PBM binding z-score [1]: 1.23
PBM binding z-score [2]: 1.18
PBM binding z-score [3]: 0.931
PBM binding z-score [4]: 1.27
PBM binding z-score [5]: -0.0844
PBM binding z-score [6]: 2.74
PBM binding z-score [7]: 3.2
PBM binding z-score [8]: 4.57
PBM binding z-score [9]: 4.77
PBM binding z-score [10]: 4.78

ATCTCTAGGTAACCAAGATCAGTGAATGCCGAAC
PBM binding z-score [1]: 0.221
PBM binding z-score [2]: 0.126
PBM binding z-score [3]: 0.199
PBM binding z-score [4]: 0.274
PBM binding z-score [5]: 0.276
PBM binding z-score [6]: 0.613
PBM binding z-score [7]: 0.694
PBM binding z-score [8]: 0.588
PBM binding z-score [9]: 0.161
PBM binding z-score [10]: 0.426

CATATAGGGTCAGCTAGGCCAGAGTAGGGACGGC
PBM binding z-score [1]: 4.43
PBM binding z-score [2]: 3.32
PBM binding z-score [3]: -0.142
PBM binding z-score [4]: 2.24
PBM binding z-score [5]: 0.223
PBM binding z-score [6]: 4.44
PBM binding z-score [7]: 3.29
PBM binding z-score [8]: 3.31
PBM binding z-score [9]: 0.812
PBM binding z-score [10]: 2.26

CCTATTAGTTGACCATAAGGGCAAGCGAAGCTCG
PBM binding z-score [1]: 0.766
PBM binding z-score [2]: 0.114
PBM binding z-score [3]: 0.254
PBM binding z-score [4]: 0.218
PBM binding z-score [5]: 0.573
PBM binding z-score [6]: 0.369
PBM binding z-score [7]: 0.36
PBM binding z-score [8]: 0.458
PBM binding z-score [9]: -0.0041
PBM binding z-score [10]: 0.237

ACAGACAGGTGAGTGAAGGTAACGCAGCTGGACG
PBM binding z-score [1]: 0.617
PBM binding z-score [2]: 0.126
PBM binding z-score [3]: -0.468
PBM binding z-score [4]: -0.215
PBM binding z-score [5]: -0.518
PBM binding z-score [6]: 0.197
PBM binding z-score [7]: 0.826
PBM binding z-score [8]: 0.162
PBM binding z-score [9]: -0.109
PBM binding z-score [10]: 0.232

AGAATGAGGTTATACGCAGATCAGGGAAGAAAGT
PBM binding z-score [1]: 2.11
PBM binding z-score [2]: 2.13
PBM binding z-score [3]: -0.247
PBM binding z-score [4]: 1.68
PBM binding z-score [5]: -0.102
PBM binding z-score [6]: 3.39
PBM binding z-score [7]: 1.58
PBM binding z-score [8]: 2.01
PBM binding z-score [9]: 0.827
PBM binding z-score [10]: 1.45

ATATGTAGGTTAGCTGGGGTCAGTCAGACTAGGC
PBM binding z-score [1]: 2.47
PBM binding z-score [2]: 4.36
PBM binding z-score [3]: 0.893
PBM binding z-score [4]: 3.37
PBM binding z-score [5]: 0.881
PBM binding z-score [6]: 4.38
PBM binding z-score [7]: 5.08
PBM binding z-score [8]: 4.38
PBM binding z-score [9]: 1.86
PBM binding z-score [10]: 3.72

AGAATGAGGTTAAGATCAGGGCAACAGAATACAT
PBM binding z-score [1]: 2.64
PBM binding z-score [2]: 2.98
PBM binding z-score [3]: 0.329
PBM binding z-score [4]: 2.17
PBM binding z-score [5]: 0.282
PBM binding z-score [6]: 3.7
PBM binding z-score [7]: 2.57
PBM binding z-score [8]: 2.84
PBM binding z-score [9]: 1.29
PBM binding z-score [10]: 2.24

CCAGACAGGTGAGAAGGTAACTCATCCTCGATTA
PBM binding z-score [1]: 0.223
PBM binding z-score [2]: 0.195
PBM binding z-score [3]: 0.213
PBM binding z-score [4]: 0.16
PBM binding z-score [5]: -0.283
PBM binding z-score [6]: 0.773
PBM binding z-score [7]: 0.558
PBM binding z-score [8]: 0.703
PBM binding z-score [9]: 0.0272
PBM binding z-score [10]: 0.508

ACTCGGCGGACAAAGGTCAGAGCTACGCCAGTGA
PBM binding z-score [1]: 3.34
PBM binding z-score [2]: 3.79
PBM binding z-score [3]: 1.32
PBM binding z-score [4]: 2.86
PBM binding z-score [5]: -0.304
PBM binding z-score [6]: 4.34
PBM binding z-score [7]: 4.89
PBM binding z-score [8]: 5.97
PBM binding z-score [9]: 3.53
PBM binding z-score [10]: 5.74

CCTGCTAGGTCAATGGTCAGTTAAAGCAGCTCGC
PBM binding z-score [1]: 3.02
PBM binding z-score [2]: 2.09
PBM binding z-score [3]: 0.0181
PBM binding z-score [4]: 1.53
PBM binding z-score [5]: -0.0412
PBM binding z-score [6]: 3.22
PBM binding z-score [7]: 4.36
PBM binding z-score [8]: 4.88
PBM binding z-score [9]: 2.78
PBM binding z-score [10]: 4.69

CCAAACAGGTGAGAAGGTAACTCAGCCTCGATTA
PBM binding z-score [1]: -0.19
PBM binding z-score [2]: -0.0558
PBM binding z-score [3]: -0.189
PBM binding z-score [4]: -0.138
PBM binding z-score [5]: -0.392
PBM binding z-score [6]: 0.653
PBM binding z-score [7]: 0.64
PBM binding z-score [8]: 1.22
PBM binding z-score [9]: 0.297
PBM binding z-score [10]: 0.598
